Screening results deposited in PubChem by National Center for Advancing Translational Sciences (NCATS).
POLI inh: qHTS for Inhibitors of Polymerase Iota. DNA polymerase iota (Homo sapiens), Q9UNA4. Pol iota fluorescent replication assay, 10 min. Potency, µM (doses to about 115 µM), actives largely listed as inhibitors. 1% of 390,000 active. AID 588590, 2011
Target sequence (Q9UNA4 whole entry, looked up): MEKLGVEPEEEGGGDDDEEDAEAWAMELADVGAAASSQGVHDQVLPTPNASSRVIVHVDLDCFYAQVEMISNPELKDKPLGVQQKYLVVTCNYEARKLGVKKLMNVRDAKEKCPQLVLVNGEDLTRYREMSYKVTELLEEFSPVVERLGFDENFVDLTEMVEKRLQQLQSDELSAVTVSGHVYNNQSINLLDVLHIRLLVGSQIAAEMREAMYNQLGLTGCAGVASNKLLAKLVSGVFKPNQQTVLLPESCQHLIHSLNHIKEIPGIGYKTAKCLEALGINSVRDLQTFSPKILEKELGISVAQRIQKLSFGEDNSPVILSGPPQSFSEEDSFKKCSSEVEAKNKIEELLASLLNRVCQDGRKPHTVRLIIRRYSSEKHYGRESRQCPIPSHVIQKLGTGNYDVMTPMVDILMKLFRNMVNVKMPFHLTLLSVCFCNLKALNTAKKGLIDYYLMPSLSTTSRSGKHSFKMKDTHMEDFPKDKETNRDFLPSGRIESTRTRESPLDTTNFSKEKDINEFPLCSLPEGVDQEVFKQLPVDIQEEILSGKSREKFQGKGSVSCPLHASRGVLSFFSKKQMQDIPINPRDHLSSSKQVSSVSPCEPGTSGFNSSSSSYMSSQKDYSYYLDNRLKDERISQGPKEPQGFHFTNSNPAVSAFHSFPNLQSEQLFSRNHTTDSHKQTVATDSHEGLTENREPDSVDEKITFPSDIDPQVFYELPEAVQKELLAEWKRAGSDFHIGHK
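Fluorescent replication assay read twice, at 0 min and 10 min after adding 50 nM (final) substrate. Enzyme (10 nM) and compounds were first incubated 15 min at room temperature; enzyme-free buffer wells were negative controls.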
Pol kappa inh-1: qHTS for Inhibitors of Polymerase Kappa | AID 588579, 2011 | 0.53% of 400,000 active | Potency, µM (titrated, usually from 107 µM), most hits filed as inhibitors | purified Pol kappa, fluorescent DNA synthesis assay, 10 min
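Here, compound and 10 nM enzyme are combined for 15 min at room temperature; adding 50 nM substrate (final) starts DNA synthesis, tracked by fluorescence at 0 and 10 min against buffer-only wells.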
Pol eta inh-1: qHTS for Inhibitors of Polymerase Eta; recombinant Pol eta, fluorescent DNA replication assay; Potency, µM (titrated, usually from 114 µM), most hits filed as inhibitors; 1.2% of 390,000 active
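Pol eta at 10 nM preincubated with compounds 15 min at room temperature; reaction started with fluorescent substrate (50 nM final) and read kinetically at 0 and 10 min.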
Pol beta inh: qHTS Assay for Inhibitors of DNA Polymerase Beta | P06746 | Pol beta primer extension/strand displacement, fluorescence kinetic | Potency, µM (doses to about 114 µM), actives largely listed as inhibitors | 1.3% of 340,000 active | AID 485314, 2010
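Homogeneous kinetic assay of primer extension and strand displacement by 10 nM Pol beta, preincubated 15 min at room temperature with compound before 50 nM substrate (final) was added. Read at 0 and 10 min; four-parameter Hill fit.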
L3MBTL1 block: qHTS Assay for the Inhibitors of L3MBTL1; Lethal(3)malignant brain tumor-like protein 1 (Homo sapiens), Q9Y468; AlphaScreen L3MBTL1–H3K9me1 peptide binding; Potency, µM (titrated, usually from 57.1 µM), hits mostly inhibitors; 0.66% of 230,000 active; AID 485360, 2010; note: nearly all actives have a fitted effect of over 60% in size
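AlphaScreen proximity signal between nickel-chelate acceptor and streptavidin donor beads (final 10 ug/mL) reports binding of 50 nM L3MBTL1 to 75 nM biotin-H3 K9me1 peptide; complex incubated with compounds 30 min at room temperature; cefsulodin titration as control.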
Pol kappa inh-2: qHTS for Inhibitors of Polymerase Kappa: Confirmatory Assay for Cherry-picked Compounds | shares compounds with Pol eta inh-1 | purified Pol-kappa, fluorescent strand-displacement substrate | Potency, µM, usual class: inhibitors | 76% of 920 active
Pol eta inh-2: qHTS for Inhibitors of Polymerase Eta: Confirmatory Assay for Cherry-picked Compounds. 64% of 2,600 active. AID 720502, 2013. shares compounds with Pol eta inh-1. Potency, µM, hits mostly inhibitors. Pol eta primer extension, TAMRA/BHQ fluorescence, 10 min
A number is an active result; – = inactive; ? = inconclusive; · = not tested or not shown; [ ] = dose if it differs, or a comment. Shown are actives, neighbours in structure and some others; about 2.4% of the full set was active somewhere. Calls come from the whole dose curve; as a rule, active = well fitted curve in the direction sought with a large enough effect; inconclusive = small, poorly fitted or top-dose-only effect, or another doubt; inactive = no such curve, though single readings can be large; an effect the other way counts as inactive or inconclusive.

SMILES	POLI inh	Pol kappa inh-1	Pol eta inh-1	Pol beta inh	L3MBTL1 block	Pol eta inh-2	others
NS(=O)(=O)c1ccc(N=C2C(=O)Nc3ccccc32)cc1	–	–	–	–	–	·
COC(=O)[C@H](CCSC)NC(=O)c1ccc(NC[C@@H](N)CS)cc1-c1ccccc1	·	–	·	·	·	·
COc1cc(/C=C2\C(=N)N3N=C(S(C)(=O)=O)SC3=NC2=O)ccc1OS(=O)(=O)c1ccc(C)cc1	20µM	?	31.6µM	100µM	·	47.8
CSC1=NSC2=NC(=O)/C(=C/c3coc4ccccc4c3=O)C(=N)N12	–	?	14µM	40µM	–	·	Pol kappa inh-2=67
Oc1ccc(NCc2ccc(OCc3ccccc3Cl)cc2)cc1	18µM	?	–	–	·	?
COc1cc(/C=C2/C(=N)N3C(c4ccccc4)=CSC3=NC2=O)ccc1OCC(=O)O	–	–	20µM	–	·	?
CCc1nn(CC(=O)Nc2c(C)cccc2C)c(=O)c2cc3sccc3n12	–	–	–	–	·	·
O=C(CN1C(=O)CCc2cc(S(=O)(=O)N3CCCCC3)ccc21)NCc1ccc(Cl)cc1	?	–	–	–	·	·
COc1cc(C(=O)NCC(=O)OCC(=O)Nc2ncc(Cl)cc2Cl)cc(OC)c1OC	–	–	–	–	–	·
COc1ccc(OC)c([C@@H]2Nc3ccc(C(=O)O)cc3[C@@H]3C=CC[C@@H]32)c1	–	–	35µM	–	·	85	Pol kappa inh-2=34
CC(/C=C/c1ccc(C)o1)=C\C(=O)O	–	–	–	–	–	·
O=C(CSc1nc2c([nH]c3ccccc32)c(=O)n1-c1cccc(Cl)c1)NCc1ccccc1	–	–	–	–	·	·
CCOC(=O)c1ccccc1Nc1cn(C(C)=O)c2ccccc12	–	–	–	–	·	·
CCCCC1=CC2=CC(=O)C(C)(OC(=O)C3CCCC3)C(=O)C2=CO1 (configuration not stated)	50.1µM	79.4µM	39.8µM	–	·	?
CCC(=O)Oc1ccc(/C=C(\C#N)c2nc3ccccc3[nH]2)cc1OC	–	–	·	–	·	·
O=C(Cn1c(=O)n(Cc2ccc(C(=O)NCc3ccc4c(c3)OCO4)cc2)c(=O)c2ccccc21)Nc1ccc(F)cc1F	?	–	79.4µM	10µM	·	·	Pol kappa inh-2=?
Cc1cc(N2CCC(C(=O)Nc3ccc(F)cc3C)CC2)n2nc(C)c(-c3ccc(Cl)cc3)c2n1	–	–	–	–	·	·
O=S1(=O)CCO[C@H]2CCCC[C@@H]2N1Cc1ccccc1Br	–	–	·	·	·	·
C=CCOc1c(/C=N\NC(N)=O)cccc1OC	?	–	–	–	–	·
CC(NC(=O)COC(=O)/C=C/c1ccc2c(c1)OCO2)c1ccccc1 (configuration not stated)	–	–	–	·	–	·
COc1cccc2cc(C(=O)CS(=O)(=O)c3ccc(Cl)cc3)c(=O)oc12	12.6µM	–	?	–	·	?
CC1(C)S[C@@H]2[C@H](NC(=O)[C@H](N)c3ccc(O)cc3)C(=O)N2[C@H]1C(=O)O	?	50µM	?	–	–	38
Nc1ncnc2c1ncn2COC(CO)CO	?	–	·	·	·	·
